One sequence from PMC7862700, “An all-to-all approach to the identification of sequence-specific readers for epigenetic DNA modifications on cytosine” can be followed below.

Assay in all cases: DAPPL (digital affinity profiling via proximity ligation, sequencing); 10 mM Tris-HCl pH 7.5, 50 mM NaCl, 1 mM DTT, 4% glycerol, room temperature, 30 min; GST-TFs on glutathione beads, 16-mer random dsDNA library, 0.1% formaldehyde crosslink after washing; high values mean tight binding
The target in experiment [1] is T1, FEV (Homo sapiens, UniProt Q99581 1-238).
T1 sequence: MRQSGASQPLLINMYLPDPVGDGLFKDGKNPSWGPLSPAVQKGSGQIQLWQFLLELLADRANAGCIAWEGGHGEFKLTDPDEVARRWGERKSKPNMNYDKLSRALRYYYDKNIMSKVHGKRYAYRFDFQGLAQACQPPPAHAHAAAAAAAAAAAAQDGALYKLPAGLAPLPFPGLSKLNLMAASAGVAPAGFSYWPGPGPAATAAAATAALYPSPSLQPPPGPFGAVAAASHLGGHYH
To be noted: protein: recombinant; tags: N-terminal GST; dsDNA, one strand shown. The essentials: (§1)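 Binding signal is each hexamer's read frequency for a factor divided by its frequency in the tag-only sample. The factors were GST-fused human transcription factors from yeast, captured on glutathione beads, DNA-barcoded and pooled with that sample. Pools were incubated with 200 nmole of a random double-stranded 16-mer DNA library in Tris/NaCl/DTT/glycerol buffer at room temperature for 30 min, then washed, crosslinked with 0.1% formaldehyde, proximity-ligated with BsaI/T4 ligase (1 h, 37 °C), PCR-amplified and sequenced on an Illumina NextSeq500.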

The target in experiment [2] is ETV5 (Homo sapiens, UniProt P41161 1-510). The note with it: protein: recombinant; tags: N-terminal GST; dsDNA, one strand shown. The essentials: as §1
The target in experiment [3] is HSF1 (Homo sapiens, UniProt Q00613 1-529). The note with it: protein: recombinant; tags: N-terminal GST; chain copies: 3; dsDNA, one strand shown. In short, it runs like this:
as §1

Experiment [4] has as its target T2, SPIC (Homo sapiens, UniProt Q8N5J4 1-248).
T2 sequence: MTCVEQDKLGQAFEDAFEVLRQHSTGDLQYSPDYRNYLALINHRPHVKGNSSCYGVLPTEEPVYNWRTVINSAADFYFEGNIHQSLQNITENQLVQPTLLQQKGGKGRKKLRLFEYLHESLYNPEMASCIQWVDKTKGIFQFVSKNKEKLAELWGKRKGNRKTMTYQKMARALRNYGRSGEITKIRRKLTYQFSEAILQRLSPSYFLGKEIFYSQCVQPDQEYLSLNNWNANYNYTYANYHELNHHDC
The note with it: protein: recombinant; tags: N-terminal GST; dsDNA, one strand shown. The essentials:
as §1

Experiment [5] addresses ELF4 (Homo sapiens, UniProt Q99607 1-663). To be noted: protein: recombinant; tags: N-terminal GST; dsDNA, one strand shown. In short, it runs like this: as §1
Experiment [6] has as its target T3, ELK4 (Homo sapiens, UniProt P28324-2 1-405).
T3 sequence: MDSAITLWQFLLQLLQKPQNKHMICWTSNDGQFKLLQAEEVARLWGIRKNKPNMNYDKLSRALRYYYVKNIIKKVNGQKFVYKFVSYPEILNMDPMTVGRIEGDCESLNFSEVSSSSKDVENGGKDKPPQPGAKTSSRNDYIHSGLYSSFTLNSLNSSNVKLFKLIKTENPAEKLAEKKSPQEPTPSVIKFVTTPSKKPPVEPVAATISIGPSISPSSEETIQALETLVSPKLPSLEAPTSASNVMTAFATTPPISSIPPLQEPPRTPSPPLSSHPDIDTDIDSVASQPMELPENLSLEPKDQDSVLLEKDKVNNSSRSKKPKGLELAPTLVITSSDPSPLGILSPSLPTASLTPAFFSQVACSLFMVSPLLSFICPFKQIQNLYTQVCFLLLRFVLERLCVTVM
To be noted: protein: recombinant; tags: N-terminal GST; dsDNA, one strand shown. In short, it runs like this: as §1

Experiment [7] has as its target T4, ETV2 (Homo sapiens, UniProt O00321 1-342).
T4 sequence: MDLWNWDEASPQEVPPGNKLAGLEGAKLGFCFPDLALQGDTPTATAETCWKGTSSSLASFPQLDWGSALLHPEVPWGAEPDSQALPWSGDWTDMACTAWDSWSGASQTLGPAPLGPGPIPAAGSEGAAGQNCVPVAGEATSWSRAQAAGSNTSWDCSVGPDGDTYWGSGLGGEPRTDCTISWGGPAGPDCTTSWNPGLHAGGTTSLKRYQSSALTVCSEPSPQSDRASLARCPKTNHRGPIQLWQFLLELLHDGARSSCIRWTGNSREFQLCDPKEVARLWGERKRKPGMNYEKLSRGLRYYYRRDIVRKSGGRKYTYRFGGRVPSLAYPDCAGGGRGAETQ
The note with it: protein: recombinant; tags: N-terminal GST; dsDNA, one strand shown. The essentials: as §1

Experiment [8] addresses T5, ELF3 (Homo sapiens, UniProt P78545 1-371).
T5 sequence: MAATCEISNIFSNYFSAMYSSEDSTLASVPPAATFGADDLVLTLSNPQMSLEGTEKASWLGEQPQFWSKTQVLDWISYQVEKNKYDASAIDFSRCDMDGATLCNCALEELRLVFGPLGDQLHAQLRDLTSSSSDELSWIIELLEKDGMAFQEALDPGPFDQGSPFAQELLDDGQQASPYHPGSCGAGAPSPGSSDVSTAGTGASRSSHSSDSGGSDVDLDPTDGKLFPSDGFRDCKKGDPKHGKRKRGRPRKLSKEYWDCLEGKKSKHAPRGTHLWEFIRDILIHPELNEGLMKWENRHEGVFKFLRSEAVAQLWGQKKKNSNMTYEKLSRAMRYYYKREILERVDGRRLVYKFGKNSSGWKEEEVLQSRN
To be noted: protein: recombinant; tags: N-terminal GST; dsDNA, one strand shown. In short, it runs like this: as §1

The target in experiment [9] is CRX (Homo sapiens, UniProt O43186 1-299). To be noted: protein: recombinant; tags: N-terminal GST; dsDNA, one strand shown. The essentials:
as §1

Experiment [10] has as its target ETV1 (Homo sapiens, UniProt P50549 1-477). The note with it: protein: recombinant; tags: N-terminal GST; dsDNA, one strand shown. In short, it runs like this: as §1
The target in experiment [11] is T6, ERF (Homo sapiens, UniProt P50548 1-548).
T6 sequence: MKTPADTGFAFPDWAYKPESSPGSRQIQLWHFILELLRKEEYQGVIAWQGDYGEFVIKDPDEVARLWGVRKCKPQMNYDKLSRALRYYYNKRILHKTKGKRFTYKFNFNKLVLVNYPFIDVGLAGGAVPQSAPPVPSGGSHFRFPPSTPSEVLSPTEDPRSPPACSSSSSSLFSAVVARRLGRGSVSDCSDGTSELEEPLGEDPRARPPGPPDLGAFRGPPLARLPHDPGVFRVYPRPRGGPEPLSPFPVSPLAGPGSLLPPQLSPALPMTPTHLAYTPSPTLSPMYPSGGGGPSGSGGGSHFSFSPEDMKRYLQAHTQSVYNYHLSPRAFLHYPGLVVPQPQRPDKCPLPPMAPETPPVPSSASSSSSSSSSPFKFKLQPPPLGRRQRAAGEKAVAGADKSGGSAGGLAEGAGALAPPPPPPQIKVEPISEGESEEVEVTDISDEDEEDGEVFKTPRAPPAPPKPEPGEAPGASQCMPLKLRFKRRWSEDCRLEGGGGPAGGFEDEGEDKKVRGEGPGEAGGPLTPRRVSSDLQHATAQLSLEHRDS
The note with it: protein: recombinant; tags: N-terminal GST; dsDNA, one strand shown. The essentials: as §1

Experiment [12] addresses T7, ETV3L (Homo sapiens, UniProt Q6ZN32 1-361).
T7 sequence: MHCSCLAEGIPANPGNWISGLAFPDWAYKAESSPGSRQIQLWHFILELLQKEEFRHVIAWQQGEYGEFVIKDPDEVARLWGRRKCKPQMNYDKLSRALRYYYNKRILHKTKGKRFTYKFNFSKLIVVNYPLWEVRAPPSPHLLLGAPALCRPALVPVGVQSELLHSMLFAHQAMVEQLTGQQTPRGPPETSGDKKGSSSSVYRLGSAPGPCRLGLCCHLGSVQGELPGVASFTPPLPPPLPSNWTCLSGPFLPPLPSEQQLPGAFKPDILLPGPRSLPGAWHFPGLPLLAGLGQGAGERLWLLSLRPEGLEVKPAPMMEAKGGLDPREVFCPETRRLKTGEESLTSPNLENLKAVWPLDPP
The note with it: protein: recombinant; tags: N-terminal GST; dsDNA, one strand shown. The essentials: as §1

In experiment [13] the target is T8, ETS2 (Homo sapiens, UniProt P15036 1-469).
T8 sequence: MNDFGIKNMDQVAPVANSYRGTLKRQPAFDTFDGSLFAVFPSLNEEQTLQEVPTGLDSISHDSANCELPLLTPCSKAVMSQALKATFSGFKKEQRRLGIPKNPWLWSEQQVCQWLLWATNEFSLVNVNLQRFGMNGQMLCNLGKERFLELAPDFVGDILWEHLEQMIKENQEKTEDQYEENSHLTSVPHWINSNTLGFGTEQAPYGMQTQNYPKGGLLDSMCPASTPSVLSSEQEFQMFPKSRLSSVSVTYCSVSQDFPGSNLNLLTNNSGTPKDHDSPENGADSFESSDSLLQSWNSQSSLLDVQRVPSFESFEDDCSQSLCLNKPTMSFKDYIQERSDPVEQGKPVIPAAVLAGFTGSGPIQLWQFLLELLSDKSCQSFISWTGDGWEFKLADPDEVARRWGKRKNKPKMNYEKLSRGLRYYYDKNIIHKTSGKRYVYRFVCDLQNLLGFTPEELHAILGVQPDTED
The note with it: protein: recombinant; tags: N-terminal GST; dsDNA, one strand shown. The essentials:
as §1

The target in experiment [14] is T9, SPDEF (Homo sapiens, UniProt O95238 1-335).
T9 sequence: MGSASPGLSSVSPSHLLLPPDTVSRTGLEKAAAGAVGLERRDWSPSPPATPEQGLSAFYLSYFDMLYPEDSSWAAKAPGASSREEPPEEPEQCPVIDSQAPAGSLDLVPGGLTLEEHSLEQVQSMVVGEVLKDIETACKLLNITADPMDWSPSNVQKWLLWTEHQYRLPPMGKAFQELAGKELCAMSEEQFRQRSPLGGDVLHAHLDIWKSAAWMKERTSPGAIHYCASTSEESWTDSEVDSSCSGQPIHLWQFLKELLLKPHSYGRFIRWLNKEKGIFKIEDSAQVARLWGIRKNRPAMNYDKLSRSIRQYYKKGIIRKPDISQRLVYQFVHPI
The note with it: protein: recombinant; tags: N-terminal GST; dsDNA, one strand shown. In short, it runs like this: as §1

The target in experiment [15] is T10, ETV7 (Homo sapiens, UniProt Q9Y603 1-341).
T10 sequence: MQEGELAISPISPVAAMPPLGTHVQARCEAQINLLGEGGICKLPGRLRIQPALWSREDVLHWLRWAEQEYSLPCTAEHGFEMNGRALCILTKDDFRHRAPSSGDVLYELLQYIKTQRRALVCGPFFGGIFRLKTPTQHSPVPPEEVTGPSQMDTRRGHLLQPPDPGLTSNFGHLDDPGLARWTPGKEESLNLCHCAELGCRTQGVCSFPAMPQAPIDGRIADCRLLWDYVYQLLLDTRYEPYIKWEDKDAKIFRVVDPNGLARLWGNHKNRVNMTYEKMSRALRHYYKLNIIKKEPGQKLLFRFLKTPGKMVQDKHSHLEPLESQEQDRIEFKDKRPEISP
The note with it: protein: recombinant; tags: N-terminal GST; dsDNA, one strand shown. In short, it runs like this:
as §1

Experiment [16] has as its target T11, ELF5 (Homo sapiens, UniProt Q9UKW6-2 1-255).
T11 sequence: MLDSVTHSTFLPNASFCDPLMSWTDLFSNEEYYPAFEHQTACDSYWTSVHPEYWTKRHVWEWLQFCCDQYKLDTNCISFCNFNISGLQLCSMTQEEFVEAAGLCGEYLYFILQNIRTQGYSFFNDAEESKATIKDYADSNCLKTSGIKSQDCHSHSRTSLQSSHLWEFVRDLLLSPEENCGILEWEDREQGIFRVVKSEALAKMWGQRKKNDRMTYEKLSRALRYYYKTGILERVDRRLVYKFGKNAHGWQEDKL
To be noted: protein: recombinant; tags: N-terminal GST; dsDNA, one strand shown. The essentials: as §1

For experiment [17], the target named is T12, ETV3 (Homo sapiens, UniProt P41162-2 1-143).
T12 sequence: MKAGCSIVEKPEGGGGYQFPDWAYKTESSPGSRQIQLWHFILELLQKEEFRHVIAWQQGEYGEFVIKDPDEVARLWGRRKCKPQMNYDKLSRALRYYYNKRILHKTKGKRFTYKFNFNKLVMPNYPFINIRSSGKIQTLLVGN
To be noted: protein: recombinant; tags: N-terminal GST; dsDNA, one strand shown. The essentials: as §1

Experiment [18] concerns the target ETV6 (Homo sapiens, UniProt P41212 1-452). The note with it: protein: recombinant; tags: N-terminal GST; dsDNA, one strand shown. In short, it runs like this: as §1

Chain of ETV5 (P41161 whole entry): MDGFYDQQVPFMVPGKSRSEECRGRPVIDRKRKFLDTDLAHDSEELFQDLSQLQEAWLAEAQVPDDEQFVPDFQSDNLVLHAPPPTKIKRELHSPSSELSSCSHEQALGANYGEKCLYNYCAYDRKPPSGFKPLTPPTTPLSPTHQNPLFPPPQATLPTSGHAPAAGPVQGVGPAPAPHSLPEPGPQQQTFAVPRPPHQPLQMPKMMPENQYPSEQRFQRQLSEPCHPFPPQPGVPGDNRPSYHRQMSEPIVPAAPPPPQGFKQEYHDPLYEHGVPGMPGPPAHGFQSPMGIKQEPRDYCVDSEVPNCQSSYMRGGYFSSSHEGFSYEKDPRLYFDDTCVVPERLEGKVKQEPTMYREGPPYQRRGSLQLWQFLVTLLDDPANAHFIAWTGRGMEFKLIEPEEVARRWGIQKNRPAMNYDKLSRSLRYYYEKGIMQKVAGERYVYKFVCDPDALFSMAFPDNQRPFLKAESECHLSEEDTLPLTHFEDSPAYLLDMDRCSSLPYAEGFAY
Chain of ETV1 (P50549 whole entry): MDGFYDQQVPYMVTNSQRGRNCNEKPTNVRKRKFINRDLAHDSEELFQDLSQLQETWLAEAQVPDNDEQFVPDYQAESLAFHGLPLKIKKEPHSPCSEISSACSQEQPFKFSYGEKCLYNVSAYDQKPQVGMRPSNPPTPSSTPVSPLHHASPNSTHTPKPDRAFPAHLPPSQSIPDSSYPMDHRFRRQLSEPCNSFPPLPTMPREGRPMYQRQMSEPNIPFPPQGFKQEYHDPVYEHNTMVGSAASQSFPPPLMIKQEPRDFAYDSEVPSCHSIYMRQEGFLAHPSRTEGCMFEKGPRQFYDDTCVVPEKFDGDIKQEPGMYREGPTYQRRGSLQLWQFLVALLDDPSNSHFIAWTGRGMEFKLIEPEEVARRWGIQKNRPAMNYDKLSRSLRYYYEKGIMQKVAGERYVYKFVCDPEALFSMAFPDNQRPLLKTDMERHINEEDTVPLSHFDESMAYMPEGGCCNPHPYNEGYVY
Chain of CRX (O43186 whole entry): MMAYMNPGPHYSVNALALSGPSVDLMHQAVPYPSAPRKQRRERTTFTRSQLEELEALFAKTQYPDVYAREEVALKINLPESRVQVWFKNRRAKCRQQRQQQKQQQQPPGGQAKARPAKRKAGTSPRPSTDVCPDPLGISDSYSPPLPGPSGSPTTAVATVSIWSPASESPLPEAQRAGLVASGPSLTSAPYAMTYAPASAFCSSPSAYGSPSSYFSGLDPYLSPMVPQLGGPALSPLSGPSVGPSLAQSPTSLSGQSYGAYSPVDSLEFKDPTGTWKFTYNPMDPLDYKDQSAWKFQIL
Chain of HSF1 (Q00613 whole entry): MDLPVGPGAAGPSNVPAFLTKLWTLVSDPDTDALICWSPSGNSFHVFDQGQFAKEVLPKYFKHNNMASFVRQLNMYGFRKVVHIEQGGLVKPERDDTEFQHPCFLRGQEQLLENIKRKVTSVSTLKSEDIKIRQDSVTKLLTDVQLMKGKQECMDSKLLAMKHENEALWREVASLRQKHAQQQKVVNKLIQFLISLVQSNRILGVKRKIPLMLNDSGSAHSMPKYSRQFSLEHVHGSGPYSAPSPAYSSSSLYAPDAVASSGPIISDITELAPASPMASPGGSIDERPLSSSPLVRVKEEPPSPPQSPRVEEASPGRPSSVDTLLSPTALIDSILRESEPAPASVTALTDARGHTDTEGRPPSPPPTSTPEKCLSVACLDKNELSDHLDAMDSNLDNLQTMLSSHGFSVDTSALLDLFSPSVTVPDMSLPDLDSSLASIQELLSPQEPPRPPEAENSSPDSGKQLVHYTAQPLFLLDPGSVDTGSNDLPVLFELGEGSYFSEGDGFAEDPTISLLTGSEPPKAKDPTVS
Chain of ELF4 (Q99607 whole entry): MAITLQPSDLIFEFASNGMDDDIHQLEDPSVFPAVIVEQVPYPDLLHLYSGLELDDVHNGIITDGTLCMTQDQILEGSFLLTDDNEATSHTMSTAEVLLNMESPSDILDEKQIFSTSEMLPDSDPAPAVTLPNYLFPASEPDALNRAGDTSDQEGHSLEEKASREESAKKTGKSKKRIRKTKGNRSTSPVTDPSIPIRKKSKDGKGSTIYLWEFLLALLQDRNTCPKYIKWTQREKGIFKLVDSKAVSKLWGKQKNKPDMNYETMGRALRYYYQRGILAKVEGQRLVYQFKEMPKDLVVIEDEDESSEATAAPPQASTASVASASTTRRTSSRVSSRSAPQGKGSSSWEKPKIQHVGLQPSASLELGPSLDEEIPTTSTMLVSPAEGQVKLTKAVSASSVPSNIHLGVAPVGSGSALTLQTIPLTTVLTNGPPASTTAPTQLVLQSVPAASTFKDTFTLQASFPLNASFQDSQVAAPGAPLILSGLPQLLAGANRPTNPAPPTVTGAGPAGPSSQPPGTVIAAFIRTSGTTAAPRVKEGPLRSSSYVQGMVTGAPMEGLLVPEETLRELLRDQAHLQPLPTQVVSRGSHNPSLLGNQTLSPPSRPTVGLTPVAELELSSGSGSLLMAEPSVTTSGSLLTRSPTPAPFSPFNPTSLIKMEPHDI
Chain of ETV6 (P41212 whole entry): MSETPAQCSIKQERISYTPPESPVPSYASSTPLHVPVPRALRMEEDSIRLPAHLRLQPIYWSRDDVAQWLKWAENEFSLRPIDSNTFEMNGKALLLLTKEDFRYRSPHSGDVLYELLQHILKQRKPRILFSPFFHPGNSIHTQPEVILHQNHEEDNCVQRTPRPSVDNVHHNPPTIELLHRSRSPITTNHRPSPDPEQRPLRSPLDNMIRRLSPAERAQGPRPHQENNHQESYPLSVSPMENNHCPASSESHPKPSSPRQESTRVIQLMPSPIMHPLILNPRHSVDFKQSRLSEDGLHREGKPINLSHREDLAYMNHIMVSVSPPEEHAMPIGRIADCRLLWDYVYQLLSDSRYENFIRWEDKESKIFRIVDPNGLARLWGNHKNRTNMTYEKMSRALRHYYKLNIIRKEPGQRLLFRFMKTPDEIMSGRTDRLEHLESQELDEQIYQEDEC

On to CTGTAC, for which the binding signal in experiment [1] is 1.44 fold enrichment (6-mer frequency, TF over GST control); in [2], 1.34 fold enrichment (6-mer frequency, TF over GST control); in [3] it was 1.02 fold enrichment (6-mer frequency, TF over GST control); in experiment [4], 1.41 fold enrichment (6-mer frequency, TF over GST control); in experiment [5], 1.33 fold enrichment (6-mer frequency, TF over GST control); in experiment [6] it was 1.43 fold enrichment (6-mer frequency, TF over GST control). The binding signal was 1.39 fold enrichment (6-mer frequency, TF over GST control) in [7]; 1.26 fold enrichment (6-mer frequency, TF over GST control) in experiment [8]; 1.06 fold enrichment (6-mer frequency, TF over GST control) in experiment [9]; 1.42 fold enrichment (6-mer frequency, TF over GST control) in [10]; 1.18 fold enrichment (6-mer frequency, TF over GST control) in experiment [11]; 1.35 fold enrichment (6-mer frequency, TF over GST control) in experiment [12]. Besides, the binding signal in experiment [13] was 1.33 fold enrichment (6-mer frequency, TF over GST control); in [14], 1.57 fold enrichment (6-mer frequency, TF over GST control); in [15] it was 1.22 fold enrichment (6-mer frequency, TF over GST control); in [16], 1.36 fold enrichment (6-mer frequency, TF over GST control); in experiment [17], 1.31 fold enrichment (6-mer frequency, TF over GST control); in experiment [18], 1.3 fold enrichment (6-mer frequency, TF over GST control).
